# Experimental data from PubChem BioAssay (NCATS).
# “And” between values parts separate entries of the source, which are not always exact repeats. Equal entries are not always repeated. A number with no mark means an inactive call. Results filed as inconclusive are left out. Entries that show only a call come without a potency. The source made the active and inactive calls. Unless noted, calls follow the shape of the dose curve; as a rule, active = well fitted curve in the direction sought with a large enough effect; inconclusive = small, poorly fitted or top-dose-only effect, or another doubt; inactive = no such curve, though single readings can be large; an effect the other way counts as inactive or inconclusive.
# How the values were obtained:
# [1] = Cell Viability - BJ (AID 421; calls by dose curve;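 also: potency is read from the fitted curve at half-maximal effect; cells exposed to compound for 40 hours at 37 °C before readout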); conditions: BJ fibroblast viability, qHTS
# How it was run: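 Cytotoxicity as drop in intracellular ATP (CellTiter-Glo, 20 min RT) after 40 hr compound exposure of BJ fibroblasts at 37 °C. Titrations scaled between DMSO and 100 uM tamoxifen, Hill-fitted for AC50.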
# [2] = Cell Viability - Hek293 (AID 427;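 active = compounds whose dose-response curve shows a full or clear partial loss of cell viability, called from curve shape rather than a numeric limit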;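 also: potency is read from the fitted curve at half-maximal effect; cells exposed to compound for 40 hours at 37 °C before reading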); conditions: qHTS
# How it was run: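 Luminescent ATP content (CellTiter-Glo, 20 min at room temperature) was measured after a 40 hr, 37 °C compound exposure of HEK293 cells. AC50 values came from Hill-equation fits of qHTS concentration-response data normalized to DMSO and 100 uM tamoxifen.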
# [3] = Cell Viability - HepG2 (AID 433; calls by dose curve;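 also: potency is read from the fitted curve at half-maximal effect; potency for ATP loss meaning cytotoxicity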); conditions: qHTS
# How it was run: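 Cytotoxicity is scored as loss of intracellular ATP in HepG2 cells exposed to compounds for 40 h. Concentration-response curves, normalized to DMSO and 100 uM tamoxifen, give AC50 values.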
# [4] = Cell Viability - MRC5 (AID 434; calls by dose curve;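 also: potency is read from the fitted curve at half-maximal effect; cells exposed to compound for 40 hours at 37 °C; potency reflects cytotoxicity seen as loss of intracellular ATP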); conditions: MRC5 lung fibroblast viability, qHTS
# How it was run: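 Decrease in intracellular ATP, quantified by luciferase light output, reflects compound toxicity toward MRC5 cells exposed for 40 hr in complete culture medium. Concentration-response curves, scaled between DMSO and 100 uM tamoxifen, gave AC50 values.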
# [5] = molecular target: Mitogen-activated protein kinase 10 (Mus musculus) (UniProt Q61831); assay: JNK3 AlphaScreen Assay (AID 530; active = well fitted curve in either direction with a large enough effect, not every such curve was filed as active;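 also: kinase came from lysate of stimulated human HepG2 cells; signal reports phosphorylation of biotinylated GST-cJun 1-79 at Ser73 with 10 µM ATP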)
# How it was run: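 Biotinylated GST-cJun(1-79) served as substrate for JNK3 in HepG2 lysates stimulated with IL-1beta and TNF-alpha. ATP was 10 uM final, pH 7.6. Ser73 phosphorylation was quantified by AlphaScreen (680 nm excitation).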
# [6] = Cell Viability - N2a (AID 540); conditions: N2a mouse neuroblastoma cell viability; at 92.2 µM (top of the series);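 also: cells exposed to compound for 40 h at 37 °C; nearly all actives have a fitted effect of over 45% in size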
# How it was run: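 N2a mouse neuroblastoma, 1500 cells/well, 5 hr settle; compound 40 hr, 37 °C; CellTiter-Glo 20 min RT; luminescence; Hill-fit AC50.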
# [7] = Cell Viability - HUV-EC-C (AID 542); also: nearly all actives have a fitted effect of over 35% in size
# How it was run: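 Luminescent ATP read-out (CellTiter-Glo, 20 min room temperature) after 40 hr compound treatment of HUV-EC-C cells at 37 °C. Concentration-response data fitted with the standard Hill equation to give AC50; tamoxifen and doxorubicin served as positive controls.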
# [8] = Cell Viability - SH-SY5Y (AID 544); conditions: SH-SY5Y neuroblastoma cell viability; viability change, negative = cytotoxic: at 92.2 µM (top of the series); also: potency is read from the fitted curve at half-maximal effect; nearly all actives have a fitted effect of over 55% in size
# How it was run: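 SH-SY5Y, 1500 cells/well, 5 hr pre-incubation 37 °C; cpd 40 hr 37 °C; CellTiter-Glo 20 min RT; luminescence (ATP) read. qHTS concentration-response, Hill fit → AC50. Tamoxifen, doxorubicin as positive controls.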
# [9] = Cell Viability - Renal Proximal Tubule (AID 545); conditions: renal proximal tubule cells viability; at 91.7 µM (top of the series), primary cells of rat origin unless noted; also: nearly all actives have a fitted effect of over 40% in size
# How it was run: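 Cytotoxicity is scored as a concentration-dependent drop in cellular ATP in primary rat renal proximal tubule cells exposed for 40 hr. AC50 derives from Hill modelling.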
# [10] = Cellular Toxicity (caspase-3) HepG2 (AID 654);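 also: cells exposed to compound for 16 hours before reading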
# How it was run: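 Luminescent Caspase-Glo 3/7 readout after 16 hr compound exposure of human hepatocellular carcinoma HepG2 cells at 37 °C; qHTS concentration-response, normalized DMSO = 0%, 100 uM tamoxifen = 100%; AC50 by standard Hill equation.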
# [11] = Cellular Toxicity (caspase-3) Jurkat (AID 655); conditions: Jurkat caspase-3 activation, luminescence, DMSO = 0%, tamoxifen = 100%; at 92.2 µM (top of the series);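 also: cells exposed to compound for 16 h at 37 °C before reading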
# How it was run: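 Caspase 3/7 activation is scored as increased luminescence in Jurkat cells cultured with compound for 16 hours in complete medium. AC50 values come from Hill fits of qHTS concentration-response data normalized to DMSO and 100 uM tamoxifen controls.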
# [12] = Cellular Toxicity (caspase-3) HUV-EC-C (AID 656)
# How it was run: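 Read-out: luminescence proportional to caspase 3/7 activity, measured 20 min after adding Caspase-Glo 3/7 reagent. Cells (HUV-EC-C) had received compound for 16 hr at 37°C. Increases relative to DMSO and 100 uM tamoxifen gave concentration-response AC50 values.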
# [13] = Cellular Toxicity (caspase-3) SHSY5Y (AID 657)
# How it was run: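 Cells plated and incubated 5 h at 37 °C, dosed over a concentration range, incubated 16 h, then given Caspase-Glo 3/7 reagent for 1 h at room temperature before luminescence reading. Staurosporine (10 uM) defined full stimulation.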
# [14] = Cellular Toxicity (caspase-3) BJ (AID 658)
# How it was run: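 Plated BJ cells (1000/well) rested 5 hr, received compound for 16 hr at 37 °C, then Caspase-Glo 3/7 reagent for 1 hr at room temperature before luminescence reading.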
# [15] = Cellular Toxicity (caspase-3) MRC-5 (AID 659)
# How it was run: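 Apoptosis readout in MRC-5 cells: luciferase light generated after caspase 3/7 cleaves a peptide-aminoluciferin substrate, measured post 16 hr compound incubation at 37 °C.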
# [16] = Cellular Toxicity (caspase-3) Mesangial (AID 660);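 also: cells exposed to compound for 16 h before the caspase read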
# How it was run: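 Luminescent Caspase-Glo 3/7 readout (aminoluciferin substrate cleavage, 20 min RT) after 16 h compound exposure at 37 °C of normal human mesangial cells. Signal increase normalized between DMSO basal and 100 uM tamoxifen; Hill-equation AC50.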
# [17] = Cellular Toxicity (caspase-3) SK-N-SH (AID 661)
# How it was run: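 Luminescent Caspase-Glo 3/7 read-out after 16 hr compound exposure of SK-N-SH neuroblastoma cells at 37 °C. Signal increase normalized to DMSO (basal) and 10 uM staurosporine (100%); AC50 from Hill equation fits of qHTS concentration-response data.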
# [18] = Cellular Toxicity (caspase-3) H-4-II-E (AID 663);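 also: cells exposed to compound for 16 hr before readout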
# How it was run: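 Caspase 3/7 activation measured in H-4-II-E cells in complete culture medium after 16 hr treatment at 37 °C, using luciferase-coupled substrate readout; AC50 values come from Hill-equation fits of normalized concentration-response data.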
# [19] = Cellular Toxicity (caspase-3) NIH 3T3 (AID 666)
# How it was run: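 NIH 3T3, 1000 cells/well, 5 hr settle then 16 hr compound at 37°C; Caspase-Glo 3/7, 20 min RT, luminescence. DMSO = basal, 100 uM tamoxifen = 100%. Hill-equation AC50, qHTS.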
# [20] = Cellular Toxicity (caspase-3) Renal Proximal Tubule (AID 667); conditions: renal proximal tubule cells; at 91.7 µM (top of the series), primary cells freshly taken from rat, solvent-only wells 0%, staurosporine 100% unless noted;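 also: cells exposed to compound for 16 hours at 37 °C before detection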
# How it was run: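 In qHTS format, rat primary proximal tubule cells seeded at 1000 per well are exposed to compounds for 16 hours at 37 °C. An increase in Caspase-Glo 3/7 luminescence indicates caspase activation.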
# [21] = molecular target: Cytochrome P450 3A4 (Homo sapiens) (UniProt P08684); assay: qHTS Assay for Inhibitors and Substrates of Cytochrome P450 3A4 (AID 884); also: potency is read from the fitted curve at half-maximal effect; nearly all actives have a fitted effect of over 50% in size
# Cytochrome P450 3A4 (Homo sapiens), sequence (P08684 whole entry, looked up): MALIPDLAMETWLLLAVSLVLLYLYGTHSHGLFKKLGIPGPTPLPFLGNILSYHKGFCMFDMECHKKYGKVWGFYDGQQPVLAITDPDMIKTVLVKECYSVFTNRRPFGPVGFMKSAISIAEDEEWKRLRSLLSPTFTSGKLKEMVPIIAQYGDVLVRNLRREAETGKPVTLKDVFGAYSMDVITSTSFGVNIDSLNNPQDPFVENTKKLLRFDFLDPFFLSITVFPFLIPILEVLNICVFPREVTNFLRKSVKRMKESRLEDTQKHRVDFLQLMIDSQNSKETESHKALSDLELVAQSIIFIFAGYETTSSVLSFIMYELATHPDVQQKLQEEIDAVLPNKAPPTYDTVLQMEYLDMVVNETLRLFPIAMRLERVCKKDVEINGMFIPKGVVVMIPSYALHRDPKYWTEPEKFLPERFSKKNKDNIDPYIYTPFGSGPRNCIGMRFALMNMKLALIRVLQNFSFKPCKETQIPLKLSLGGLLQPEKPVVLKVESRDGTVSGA
# How it was run: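 Luminescent readout of luciferin produced by CYP3A4 (20 nM) dealkylation of Luciferin-PPXE, 25 uM (its KM). NADPH-driven reaction ran 60 min at RT after 10 min compound preincubation; data scaled to 57 uM ketoconazole as 100% inhibition.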
# [22] = molecular target: Cytochrome P450 3A4 (Homo sapiens) (UniProt P08684); assay: qHTS Assay for Activators of Cytochrome P450 3A4 (AID 885); also: nearly all actives have a fitted effect of over 65% in size
# How it was run: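 Luminescent readout of luciferin formed from 25 uM Luciferin-PPXE (KM level) by 20 nM CYP3A4 in 200 mM KPO4, with 60 min NADPH-driven reaction at room temperature after 10 min compound exposure. Ketoconazole (57 uM) defined 100% inhibition.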
# [23] = MultiTox-Fluor Cytotoxicity Assay - LYMP1-001 - Live Cells (AID 947)
# [24] = Cell Viability - LYMP1-002 - Assay at 16 hr (AID 948)
# How it was run: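 Acute cytotoxicity is scored as a concentration-dependent fall in intracellular ATP in a human lymphoblastoid line (LYMP1-002) after 16 hr compound exposure at 37 C, measured by luciferase luminescence.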
# [25] = MultiTox-Fluor Cytotoxicity Assay - LYMP1-002 - Live Cells (AID 955)
# How it was run: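 LYMP1-002 lymphoblastoid cells; 2500 cells/well; 16 hr compound exposure, 37 C; MultiTox-Fluor reagent 60 min RT; live-cell fluorescence Ex/Em=405/510; qHTS concentration-response, Hill-equation AC50; tetraoctylammonium bromide positive control.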
# [26] = MultiTox-Fluor Cytotoxicity Assay - LYMP1-002 - Dead Cells (AID 960); also: nearly all actives have a fitted effect of over 60% in size
# How it was run: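 Readout: fluorescence at 485/520 from cell-impermeant bis-AAF-R110 cleaved by proteases leaking from damaged cells. LYMP1-002 lymphoblastoid line, 16 hr compound treatment at 37 C, concentration-response in qHTS format; Hill-equation AC50 values.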
# [27] = MultiTox-Fluor Cytotoxicity Assay - LYMP1-003 - Dead Cells (AID 961); also: nearly all actives have a fitted effect of over 70% in size
# How it was run: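 Dead-cell protease release, detected as bis-AAF-R110 fluorescence at 485/520 nm, was measured in LYMP1-003 cells after 16 h compound treatment at 37 C. AC50 values came from Hill-modeled qHTS curves normalized to DMSO (0%) and 15 uM tetraoctylammonium bromide (100%).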
# [28] = MultiTox-Fluor Cytotoxicity Assay - LYMP1-003 - Live Cells (AID 962);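 also: cytotoxic hits lower the live-cell protease signal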
# How it was run: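 Readout: live-cell fluorescence (Ex/Em=405/510) from GF-AFC cleavage after 60 min MultiTox-Fluor reagent at room temperature. Lymphoblastoid LYMP1-003 cells, 16 hr compound treatment, 37 C. Concentration-response fitted to standard Hill equation for AC50.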
# [29] = Cell Viability - LYMP1-003 - Assay at 24 hr (AID 963)
# How it was run: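 CellTiter-Glo luminescence (intracellular ATP) read after 24 hr, 37 C compound exposure of 2500 LYMP1-003 human lymphoblastoid cells/well in complete medium; qHTS concentration series; AC50 via standard Hill equation.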
# [30] = Cell Viability - LYMP2-003 (AID 965);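 also: cells exposed to compounds for 24 h before reading; nearly all actives have a fitted effect of over 50% in size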
# How it was run: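 Acute cytotoxicity is scored as a concentration-dependent drop in intracellular ATP, measured by luciferase luminescence in human lymphoblastoid cells treated for 24 hours at 37 C. AC50 values derive from Hill-equation modelling.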
smiles,measurement,setting,value
C[C@H]1CCCC(=O)CCC/C=C/c2cc(O)cc(O)c2C(=O)O1,Potency,[1],> 92 µM
same,Potency,[2],31.1 µM (active) and 40.2 µM (active)
same,Potency,[3],> 92 µM
same,Potency,[4],> 92 µM
same,outcome,[5],inactive
same,"activity change, negative = cytotoxicity",[6],-95.8% (active) and -87.8% (active)
same,Potency,[7],inactive
same,Potency,[8],12.6 µM (active) and 31.6 µM (active)
same,"activity change, negative = cytotoxicity",[9],-28.2% [at 91.7 µM]
same,outcome,[10],inactive
same,caspase-3 activation,[11],17.6% and 19.1%
same,outcome,[12],inactive
same,outcome,[13],inactive
same,outcome,[14],inactive
same,outcome,[15],inactive
same,outcome,[16],inactive
same,outcome,[17],inactive
same,outcome,[18],inactive
same,outcome,[19],inactive
same,caspase-3 activation,[20],5.71% [at 91.7 µM] and 9.28% [at 91.7 µM]
same,Potency,[21],316 nM (active) and 398 nM (active)
same,Potency,[22],inactive
same,Potency,[23],inactive
same,Potency,[24],inactive
same,outcome,[25],inactive
same,Potency,[26],inactive
same,Potency,[27],inactive
same,Potency,[28],inactive
same,Potency,[29],inactive
same,Potency,[30],inactive
